# Screening results deposited in PubChem BioAssay by several laboratories.
# FBA Mtb inh: Mtb FBA enzyme inhibitors, primary screen, biochemical, fluorescence, strain H37Rv; Fructose-bisphosphate aldolase (Mycobacterium tuberculosis (strain ATCC 25618 / H37Rv)), …; purified M. tuberculosis FBA, fluorescence read-out; inhibition, % at 1 µM; 360,000 compounds, 2.3% hits; AID 588726, 2011; in the data active = inhibition above about 27%;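 note: 0% = vehicle and 100% = reference inhibitor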
# Target sequence (P9WQA3 whole entry, looked up): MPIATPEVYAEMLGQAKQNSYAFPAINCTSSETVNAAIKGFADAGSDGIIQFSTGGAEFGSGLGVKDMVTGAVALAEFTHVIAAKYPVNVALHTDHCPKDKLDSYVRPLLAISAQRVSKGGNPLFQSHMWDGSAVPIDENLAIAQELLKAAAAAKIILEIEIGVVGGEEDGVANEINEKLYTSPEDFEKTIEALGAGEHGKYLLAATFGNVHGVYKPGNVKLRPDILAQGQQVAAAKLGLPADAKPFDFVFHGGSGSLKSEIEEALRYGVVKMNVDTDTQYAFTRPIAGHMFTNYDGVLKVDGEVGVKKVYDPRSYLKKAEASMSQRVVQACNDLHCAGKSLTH
# GDH-TPI counter: GDH-TPI coupling enzyme inhibitors, primary screen, artefact control for M. tuberculosis FBA inhibitor project, biochemical, absorbance, full deck. inhibition, % at 4.8 µM. AID 588335, 2011. 360,000 compounds, 1.2% hits. GDH-TPI coupled enzyme counterscreen, NADH absorbance; in the data active = inhibition above about 30%;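 note: 0% = DMSO wells and 100% = wells lacking the enzyme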
# PrPC surface inh: inhibitors of human cell surface prion protein PrPC, primary screen, cell-based, TR-FRET; Major prion protein (Homo sapiens), P04156; TR-FRET read-out; inhibition, % at 13.8 µM; 370,000 compounds, 0.43% hits; AID 720596, 2013; in the data active = inhibition above about 24%; note: 0% = median of the test wells and 100% = reference compound wells
# BJeLR lethal: MLPCN primary cell-based screen for lethality selective to Ras in HRASV12 cells. BJeLR (HRASV12) viability, CellTiter-Glo ATP luminescence, 48 h. inhibition, % (no concentration beside the values). 300,000 compounds, 0.17% hits. AID 1554, 2009; in the data active = inhibition above about 50%
# RecA splice inh: Mtb RecA intein splicing inhibitors, primary screen, biochemical, fluorescence, HTS; cell-free RecA intein splicing; AID 2221, 2009; inhibition, % (test concentration not listed); 290,000 compounds, 0.75% hits; in the data active = inhibition above about 30%;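 note: 0% = vehicle wells and 100% = reference inhibitor control wells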
# Starred values were filed as active, the others as inactive; i = inactive; . = not tested or not shown; + = active, no number. Hits are enriched below; roughly 4.2% of the tested compounds scored in any of these assays.
SMILES,FBA Mtb inh,GDH-TPI counter,PrPC surface inh,BJeLR lethal,RecA splice inh
COc1ccc(C(=O)c2sc(NC(C)C)nc2N)cc1OC,-2,37*,-9,.,.
Cc1c(C(O)(c2ccccc2)c2ccccc2)[n+]2ccccc2n1C,.,.,9,.,.
O=C(NC1CCCCN(Cc2cccc(C(F)(F)F)c2)C1=O)c1ccc(Cl)cc1 (centres undefined),.,.,11,.,.
COc1ccc(N2CCN(C(=O)C3COc4ccccc4O3)CC2)cc1 (centres undefined),-2,-8,-6,10,0
CCCOc1ccc(/C=N/Nc2ccccn2)cc1OC,-8,35*,-8,0,0
CN(C)c1ccc(/C=N/N2C(=S)SC(C)(C)C2N(O)C(=O)Nc2ccc([N+](=O)[O-])cc2)cc1 (centres undefined),0,51*,-4,-1,-2
Cc1ccc(-n2c(SCC(=O)Nc3ccc(OCc4ccccc4)cc3)nnc2-c2cnccn2)cc1,.,.,6,.,.
COc1cc(C(=O)NC(=S)NNC(=O)c2ccc3c(c2)OCO3)cc(OC)c1OC,0,32*,-2,5,1
CCCCn1c(NCc2ccccc2NS(=O)(=O)c2ccc(C)cc2)nc2ccccc21,-2,8,-6,2,3
COC(=O)c1c(N)sc(C(C)=O)c1C,1,44*,4,1,0
Brc1ccccc1-c1nnc2sc(-c3ccc4c(c3)OCCO4)nn12,13,9,8,2,0
CN(C)CCCn1c(N)c(C#N)c2nc3ccccc3nc21,146*,16,-8,-2,i
CC1=CCC(C(=O)O)C(C(=O)Nc2ccc(-c3nc4ccc(C)cc4s3)cc2)C1 (centres undefined),190*,37*,6,-2,5
Cc1cc(=O)n2c3c(c4c(cc13)c(CN(C)C)cc(=O)n4C)OC2,6,17,40*,.,.
CCc1ccc2oc(-c3ccc(OC)cc3)cc(=Nc3c(C)n(C)n(-c4ccccc4)c3=O)c2c1,+,20,-7,4,3
CCn1c(SCC(=O)NCCc2ccccc2)nc2sc3c(c2c1=O)CCN(C)C3,17,35*,-7,-12,-7
CCOC(=O)C1=C(C)NC(C)=C(C(=O)OCC)C1c1cccs1,-3,8,3,-11,-1
c1ccc2oc(-c3ccc4c(c3)CNCc3cnnn3-4)cc2c1,+,.,-9,.,.
CCOC(=O)[C@@H]1CSCCS(=O)(=O)N1C(=O)[C@H](Cc1ccccc1)NC(=O)OC(C)(C)C,.,.,-1,.,.
CCOC(=O)N[C@@H](Cc1cccnc1)C(=O)N1CCC[C@H]1C(=O)NCCc1ccccc1Cl,.,.,2,.,.
CC(C)(C)c1ccc(-c2nnc(SCC(=O)c3ccc([N+](=O)[O-])cc3)n2-c2ccc(Cl)cc2)cc1,.,.,-4,.,.
CCN(CC)CCCNc1cc(C(F)(F)F)c(C#N)c2nc3ccccc3n12,14,-4,-1,3,i
CCC(=O)N1CCN(c2nc(CC)nc3sc4c(c23)CCCC4)CC1,0,4,-8,0,1
Cc1ccc(-c2c(C(=O)N/N=C/c3c[nH]c4ccccc34)nnn2-c2nonc2N)cc1,4,47*,-4,4,2
CC1CCN(C(c2cc3cc4c(cc3[nH]c2=O)OCO4)c2nnnn2CC2CCCO2)CC1 (centres undefined),3,6,.,-2,-4
SMILES,FBA Mtb inh,GDH-TPI counter,PrPC surface inh,BJeLR lethal,RecA splice inh
CCOc1ccc(/C=C2\N=C(c3cccs3)OC2=O)cc1OC,.,.,.,5,-2
COC(=O)c1ccc2nc(C)cc(Nc3ccc(N(C)C)cc3)c2c1,1,5,-11,14,1
COc1ccccc1/C=C/C(=O)NCC(=O)N=Nc1c(O)[nH]c2ccccc12,4,36*,-30,6,-3
COc1ccc(N2C(=O)c3[nH]nc(-c4ccccc4)c3C2c2ccc(Br)cc2)cc1 (centres undefined),.,.,-3,.,.
O=C(O)c1ccc(/C=N/Nc2ncc(C(F)(F)F)cc2Cl)cc1,-1,37*,-5,-1,-4
CCc1ccc(/C=C2/SC(N3CCOCC3)=NC2=O)cc1,-3,47*,10,-1,-1
Cn1c(=O)c2cc(S(=O)(=O)N3CCN(c4ccccc4Cl)CC3)ccc2n(C)c1=O,.,.,-3,.,.
COc1cccc(NC(=O)CSc2nc3ccccc3cc2Cc2ccccc2)c1,-3,15,0,-1,-1
CCN(CC)C(=O)CC[C@H]1CC[C@]2(CCCN(Cc3cccnc3)C2)O1,.,.,-1,.,.
O=C(Nc1nnc(-c2cccnc2)s1)c1cnc2ccccc2c1,.,.,-8,.,.
COCCn1c(=NC(=O)c2ccc3c(c2)OCO3)c(C#N)cc2c(=O)n3cccc(C)c3nc21,.,.,.,-1,-2
COC(=O)c1ccc2nc(-c3ccc(OC)c(OC)c3)c(Cc3ccccc3OC)n2c1,8,.,-3,.,.
Cc1ccc(/C=N/NC(=O)c2ccncc2)o1,-4,38*,4,9,-1
Cc1ccccc1N1CCN(S(=O)(=O)c2nnc(NC(=O)c3ccco3)s2)CC1,2,35*,8,8,3
Cc1nc(Cl)c(C(=O)NCc2ccccc2)c(C)c1Cl,7,5,19,-6,-2
COc1cccc(OCc2cc(C3Nc4ccccc4C(=O)N3Cc3ccco3)ccc2OC)c1 (centres undefined),13,3,0,2,12
O=C(N/N=C/c1ccccn1)c1ccc(Cl)cc1,1,-4,14,20,1
CNS(=O)(=O)c1cccc(C(=O)OCC(=O)Nc2ccc(-c3nc4ccc(C)cc4s3)cc2)c1,29*,23,.,-3,-1
COc1cccc(-c2c(NC(=O)c3ccco3)oc3ccc(Cl)cc3c2=O)c1,0,36*,0,11,-4
O=C(OC12CCCN(C1)/C(=C/c1ccc(Cl)cc1)C2)c1ccc(Cl)cc1 (centres undefined),.,.,-1,.,.
COc1ccc(/C=N/NC(=O)Cc2ccc(Cl)cc2)cc1OC,0,8,1,-5,1
CC1(C)CC(=O)C2=C(C1)Nc1[nH]n(-c3ccccc3)c(=O)c1C2c1ccc2c(c1)OCO2 (centres undefined),-1,24,0,1,69*
Cc1cccc(Oc2nc(-c3ccccc3)cc(C)c2S(C)(=O)=O)c1C,13,-9,3,-8,14
CCn1c(O)c(C2=NCCCC2)c2ccccc21,0,36*,3,5,-3
CCOC(=O)N1CCC(NC(=O)c2ccc(Cl)cc2)CC1,1,2,6,-5,2
COC(=O)[C@H](Cc1ccccc1)NC(=O)[C@H]1C[C@@]2(N3CCCC3)c3ccccc3N(C(=O)OC(C)(C)C)[C@H]2N1C(=O)OC(C)(C)C,.,.,3,.,.
